Hits are enriched below; roughly 12% of the tested compounds scored in any of these assays.
Shiga toxin inh: Shiga toxin inhibition; Vero cells, Shiga toxin protein synthesis inhibition reporter; inhibition, % at 38.7 µM; 290,000 tested, 9.2% active; AID 2315; in the data active means inhibition mostly above about 28%, no sharp cut-off; inactive means mostly below about 43%
Marburg entry inh: blocks Marburg virus binding to or entry into cells; Marburg virus pseudotyped entry inhibition, cell reporter; Potency, µM (highest dose often 37.8 µM), usual class: inhibitors; 300,000 tested, 1.8% active; AID 540276; calls by dose curve; tested in HEK293 cells
CHX counter: counter-screen hit for Shiga toxin inhibitors, cycloheximide; cell reporter, cycloheximide protein synthesis inhibition counterscreen; 300,000 tested, 12% active; max response, %; in the data active means max response mostly above about 13%, no sharp cut-off; inactive means mostly below about 14%; further: read at 38.3 µM for the half of the compounds with a filed dose
LASV entry inh: inhibitors of Lassa virus binding or cell entry | Lassa virus pseudotype entry inhibition, cell reporter | Potency, µM (top dose mostly 37.9 µM), usual class: inhibitors | 300,000 tested, 1.2% active; calls by dose curve; tested in HEK293 cells; further: nearly all actives have a fitted effect of over 50% in size
Hits are given with their value; . = inactive; ? = inconclusive; / = no result given.

SMILES | Shiga toxin inh | Marburg entry inh | CHX counter | LASV entry inh
O=C(c1cccc(S(=O)(=O)N2CCc3ccccc32)c1)N1CCOCC1 | / | . | / | .
S=c1[nH]nc(-c2ccc3ccccc3n2)o1 | . | . | . | .
CCOc1cccc(/C=N/NC(=S)Nc2ccccc2[N+](=O)[O-])c1O | 154 | / | 38 | /
Cc1ccc2nc(-c3ccc(NC(=O)CN4CCN(C(=O)c5ccco5)CC4)cc3)sc2c1 | 136 | . | 43 | ?
COc1ccc(C(=O)/C=C/c2ccc(OC)cc2OC)c(O)c1 | 72.3 | / | 43.0 | /
COc1ccc(NC(=O)C(C)SCc2ccccc2)cc1OC (stereo not drawn) | . | . | . | .
COc1ccc(NC(=O)C(=O)NCCO)cc1Cl | . | . | . | .
COc1ccc(C2=NOC(C(=O)NCc3ccccc3)C2)cc1 (stereo not drawn) | 34 | ? | . | ?
O=C(OCC(=O)C12CC3CC(CC(C3)C1)C2)c1ccc(O)cc1O | / | . | / | ?
CCOC(CNC(=O)Cc1c(C)nc2c(-c3ccccc3)c(C)nn2c1C)OCC | . | . | . | .
Cc1cccc(NC(=O)CCNC(=O)c2ccc(Br)cc2)c1 | 82 | ? | 26 | .
CCOc1ccc(NC(=O)Cn2c(=O)n(CCC(=O)NCCc3ccccc3)c(=O)c3ccccc32)cc1 | / | . | / | .
O=C(Nc1nnc(C2CCCO2)s1)c1cccs1 (stereo not drawn) | . | . | 17.3 | .
O=C1OC(c2ccccc2)=N/C1=C\N1CCCCC1 | 61 | . | 42 | .
COc1ccc(C2=CC(c3cccc(C)c3)n3nnnc3N2)cc1 (stereo not drawn) | . | / | 28.2 | .
Cc1[nH]c(=O)[nH]c(=O)c1/C=N/NC(=O)CCCCCNC(=O)OC(C)(C)C | . | ? | . | .
CCOC(=O)c1ccccc1NC(=O)c1sc2ncn(CC)c(=O)c2c1C | / | / | / | .
Cc1[nH]c(=O)[nH]c(=O)c1/C=N/NC(=O)CCNC(=O)OC(C)(C)C | . | / | 18 | /
Fc1ccccc1-c1nc(-c2ccc(Cl)cc2)no1 | / | ? | / | .
O=C(N/N=C\c1ccco1)Nc1cccc(Cl)c1 | 142 | ? | 80 | ?
Cc1cc(Cl)ccc1NC(=O)c1cccc(NC(=O)N2CCSc3ncccc32)c1 | / | / | / | .
Cc1ccccc1CSc1nc2c(sc3ccccc32)c(=O)n1CCCC(=O)NCCCOC(C)C | / | . | / | .
CCO/C=N/Nc1nc(C(F)(F)F)nc2c1cnn2Cc1ccccc1 | . | / | . | /
COc1cc(/C=N/NC(=O)NC23CC4CC(CC(C4)C2)C3)ccc1O | 37.2 | . | . | .
Cc1ccc(N2C(=O)C3CCCN3C2=S)cc1C (stereo not drawn) | . | . | 16 | ?
SMILES | Shiga toxin inh | Marburg entry inh | CHX counter | LASV entry inh
Cc1ccc(-n2nc(C)c(NC(=O)CCl)c2C)cc1 | . | ? | . | 10µM
C=CCn1c(=O)c2ccccc2n2c(SCC(=O)O)nnc12 | . | . | . | .
CCCS(=O)(=O)N1CCC(N2CCN(Cc3ccc(F)cc3)C(=O)C2=O)CC1 | / | / | / | .
COC(=O)C(C(=O)OC)[C@H]1c2ccccc2[C@@H]2C(=C[C@@H](C)[C@H]3C(=O)N(c4ccccc4)C(=O)[C@H]32)N1C(=O)OC | / | . | / | /
Cc1[nH]c(N=Nc2ccccc2)nc1N=Nc1ccccc1 | 71 | ? | . | ?
Cc1nn(-c2ccccc2)c(C)c1CN | . | ? | . | .
COc1cc(N)ccc1-c1cc2ccccc2oc1=O | . | / | . | /
Cc1ccc(-c2cc(C(=O)Nc3cc(C)on3)no2)cc1 | . | / | . | /
COc1ccc(S(=O)(=O)N2CCC(C(=O)Nc3ccc(Oc4ccccc4)cc3)CC2)cc1OC | / | . | / | .
Cc1ccc(CCC(=O)Nc2ccc([N+](=O)[O-])cc2)o1 | . | . | . | .
COCCC(=O)N1CCC(C(=O)Nc2ccc(Oc3ccccc3)nc2)CC1 | 66 | / | 63 | /
Cc1cc(=O)oc2cc(OC(C)C(=O)NC3CCN(Cc4ccccc4)CC3)ccc12 (stereo not drawn) | . | / | 22 | /
CCOC(=O)CSC1=C(C#N)C(c2ccc3c(c2)OCO3)CC(=O)N1 (stereo not drawn) | . | 16µM | . | .
Cn1ncc(Br)c1C(=O)NC1CCCCCCC1 | . | . | . | .
Cc1ccc(C(=O)NCc2ccc3c(c2)OCO3)cc1 | . | / | 13 | /
O=C(NC1CCCCC1)C(c1cccnc1)N(C(=O)c1ccc(Cl)nc1)C1CCCCC1 (stereo not drawn) | . | . | . | .
CC(C)c1ccc2nc(NC(=O)C3CC3)sc2c1 | 70 | / | 52 | /
Cc1nc2cc(NC(=O)c3cccc(S(C)(=O)=O)c3)ccc2o1 | . | . | 13 | ?
Cc1ccc(NC(=O)Cn2cc(S(=O)(=O)N3CCCC3)c(S(=O)(=O)N3CCCC3)c2)c(C)c1 | / | / | / | .
CC(C)c1ccc(NC(=O)c2ccc3c(c2)CCCN3S(C)(=O)=O)cc1 | / | ? | / | .
O=C(Oc1cccc(Nc2ncnc3ccccc23)c1)c1ccccc1Cl | . | ? | . | .
Cc1ccc(S(=O)(=O)NCc2ccccc2)cc1C(=O)NCC(C)(C)N1CCOCC1 | / | . | / | .
COc1ccc(C2c3ccc4ccccc4c3Oc3ncn(CCN(C)C)c(=N)c32)cc1 (stereo not drawn) | . | 8.91µM | . | ?
CC(C(=O)NCc1ccc2c(c1)OCO2)N1c2cccc3cccc(c23)S1(=O)=O (stereo not drawn) | . | ? | . | ?
O=C(Nc1cccc(S(=O)(=O)NC2=NCCC2)c1)c1ccc(C(F)(F)F)cc1 | / | . | / | .
SMILES | Shiga toxin inh | Marburg entry inh | CHX counter | LASV entry inh
O=c1c2c(nc3cc(-c4ccc(F)cc4)[nH]n13)CCC2 | 100 | ? | 101 | .
CC(C)Oc1cccnc1N(C)C1CCN(Cc2ccccc2)CC1 | / | 1.78µM | / | .
CN1CCN(c2ccc(S(=O)(=O)N3CCCCC3)cc2NC(=O)CSCc2ccccc2)CC1 | . | . | . | .
CC(=O)Nc1cccc(OCC(=O)NCCC2=CCCCC2)c1 | 29 | ? | 23 | ?
COc1ccc(N2CC(NC(=O)c3ccc(S(=O)(=O)N4CCOCC4)cc3)CC2=O)cc1 (stereo not drawn) | / | / | / | .
Cc1ccc(-c2nc3ccccn3c2Nc2ccc3c(c2)OCO3)cc1 | / | . | / | .
COc1ccc(NC(=O)COC(=O)CCCOc2ccc(Cl)cc2Cl)cc1Cl | . | . | . | .
S=c1[nH]nc(-c2ccc(Cl)cc2)n1CCCN1CCOCC1 | . | / | . | /
O=C(Cn1nnc(-c2ccc(N3CCOCC3)cc2)n1)N1CCOCC1 | 33.6 | / | 34.4 | /
COc1ccccc1CNC(=O)c1cc(C)nc2ccccc12 | . | . | . | .
O=C(COc1ccc(F)cc1)N1CCC(c2ccccc2)C1 (stereo not drawn) | 58 | . | 43 | .
C/C(=N\Nc1nc2ccccc2[nH]1)c1ccc(Cl)s1 | 53.8 | ? | 23.0 | ?
CC(C)CCNC(=S)Nc1ccc2nc3n(c(=O)c2c1)CCCCC3 | 27 | . | . | .
CCCCc1ncc(CN2CCC(CC3CCCCO3)(C(=O)OCC)CC2)[nH]1 (stereo not drawn) | . | ? | . | .

Assay outcomes (PubChem)
